# From PubChem
# Pf growth 48h = inhibits P. falciparum growth in the first generation, 48 h. P. falciparum luciferase growth in erythrocytes, 48 h. Potency, µM (doses to about 28.7 µM), for inactives: at the top dose activity change, negative = inhibition, actives largely listed as inhibitors. actives 5.9% (n = 310,000). AID 504832; further: potency means the concentration at half of the fitted maximal effect; on the % scale 0 is the no-effect control and ±100 the full control effect
#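 In quantitative HTS format, infected erythrocytes bearing luciferase-reporter parasites were treated for a single generation at 37 C. Luminescence after adding detection reagent served as the growth measure.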
# Pf growth 96h = P. falciparum growth inhibition at 96 hours; P. falciparum luciferase reporter growth, 96 h; Potency, µM (top dose mostly 28.7 µM), for the others: at the highest dose activity change, negative = inhibition, hits mostly inhibitors; actives 6.9% (n = 320,000); AID 504834; further: potency means the concentration at half of the fitted maximal effect; on the % scale 0 is the no-effect control and ±100 the full control effect
#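 Infected RBCs, 2% Hct / 0.05% parasitemia final; luciferase-reporter P. falciparum; cpd 96 h, 37 C, 5% CO2; luciferase detection reagent; luminescence.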
# NS1 function inh = blocks influenza NS1 protein function | Potency, µM (highest dose often 46.1 µM), inactives show at the top dose activity, positive = more growth | actives 0.4% (n = 270,000); calls by dose curve; further: potency means the concentration at half of the fitted maximal effect; actives are rising curves; nearly all actives have a fitted effect of over 50% in size
#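 Recovery from NS1-induced slow growth read by OD600 in budding yeast switched to galactose assay medium (pH 6.0, -URA) at 1:100 dilution. Compound 23 nl per well; the matching strain lacking NS1 serves as control.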
# Shiga inhibitor = Shiga toxin inhibition | Vero cells, Shiga toxin protein synthesis inhibition reporter | inhibition, % at 38.7 µM | actives 9.2% (n = 290,000); in the data active means inhibition mostly above about 28%, no sharp cut-off; inactive means mostly below about 43%; further: 0% is about no effect
# Giardia FBPA inh = Giardia lamblia aldolase inhibition; AID 2451; A8B2U2; actives 0.71% (n = 290,000); Potency, µM (doses to about 59.6 µM), inactives show at the top dose activity, negative = inhibition, usual class: inhibitors; purified Giardia FBPA; further: potency means the concentration at half of the fitted maximal effect; on the % scale 0 is the no-effect control and ±100 the full control effect; nearly all actives have a fitted effect of over 55% in size
# Target sequence (A8B2U2 whole entry, looked up): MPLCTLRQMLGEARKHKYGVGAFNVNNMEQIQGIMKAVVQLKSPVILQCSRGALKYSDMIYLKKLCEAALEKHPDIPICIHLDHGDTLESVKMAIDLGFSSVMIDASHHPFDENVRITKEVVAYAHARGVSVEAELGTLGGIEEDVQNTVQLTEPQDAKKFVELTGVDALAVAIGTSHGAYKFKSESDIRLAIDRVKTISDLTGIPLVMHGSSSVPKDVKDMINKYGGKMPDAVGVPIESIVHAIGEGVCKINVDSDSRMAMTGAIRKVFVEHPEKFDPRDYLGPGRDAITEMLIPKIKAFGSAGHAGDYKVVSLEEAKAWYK
#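 40 nM FBPA preincubated 10 min at RT with compound (up to 57.5 uM final), then substrate plus GAPDH/TPI/NAD/arsenate coupling and diaphorase/resazurin added. Fluorescence read after 20 min at RT, 525/598 nm.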
# Cycloheximide cs = counter-screen for Shiga toxin inhibitors: cycloheximide protein synthesis inhibition; cell reporter, cycloheximide protein synthesis inhibition counterscreen; max response, %; AID 2314; actives 12% (n = 300,000); in the data active means max response mostly above about 13%, no sharp cut-off; inactive means mostly below about 14%; further: read at 38.3 µM for the half of the compounds with a filed dose; 0% is about no effect
# Active calls of the source: *; i = inactive; ? = inconclusive; . = no result shown; + = active, no number; [ ] = another dose, or the depositor's remark. Rows were chosen to be rich in hits. Some 21% of all compounds tested hit in one or more screens of this group. Unless noted, the call rests on the fitted dose curve; in most records, active means well fitted curve in the direction sought with a large enough effect; inconclusive means small, poorly fitted or top-dose-only effect, or another doubt; inactive means no such curve, though single readings can be large; an effect the other way counts as inactive or inconclusive.
SMILES,Pf growth 48h,Pf growth 96h,NS1 function inh,Shiga inhibitor,Giardia FBPA inh,Cycloheximide cs
COc1ccc2c(CC(=O)OCC(=O)Nc3cccc(C)c3)coc2c1,22.9%,-5.4%,.,.,.,.
Cc1ccccc1CSCC(=O)NCCSc1ccccn1,11.8%,-10.3%,.,33.1,-0.2%,22.4*
CCOC(=O)c1cnn(-c2ccccc2)c1-c1ccncc1,8.7%[0.00184 µM],?,-5.4%,0.7,13.3%,-3.3
O=C1OCC(c2ccc(Cl)s2)=C1c1ccccc1[N+](=O)[O-],3.2%,-4.2%,0.0%,2.2,-15.4%,7.5
COc1cc(C(=O)NCC(c2ccc(F)cc2)N2CCOCC2)ccc1OCc1ccccc1Cl (configuration not stated),5.22µM*,9.28µM*,.,.,.,.
CC(C)c1ccc(O)c(NC(=O)c2ncn[nH]2)c1,?,-2.7%,8.6%,15.9,-7.4%,-1.9
COc1ccc(-c2cc(C(=O)N3CCN(c4ccccc4)CC3)no2)cc1OC,1.1%,.,-4.1%,27.7,-4.2%,6.3
NC(=O)C1CCN(C(=O)c2ccc3nc(-c4ccccc4)c(-c4ccccc4)nc3c2)CC1,10.4µM*,?,-15.3%,-3.5,.,1.2
Cc1ccc(S(=O)(=O)NCC(=O)N2CCOCCOCCOCC2)cc1,16.3%,62.4%,-9.0%,-10.3,14.2%,-3.9
CCCS(=O)c1nc(C)cc(C)c1S(C)(=O)=O (configuration not stated),-10.9%,25.8%,.,-23.1,0.3%,-3.7
CC(C)Nc1nnc(SC(C)C(=O)NCc2ccc3c(c2)OCO3)s1 (configuration not stated),?,-38.4%[5.75 µM],.,5.5,2.6%,2.0
Clc1ccccc1C1=CC(c2ccco2)n2nnnc2N1 (configuration not stated),4.3%,24.2%,-8.2%,-3.0,1.6%,1.3
Cc1nc(C)c(-c2csc(Nc3ccc(S(N)(=O)=O)cc3)n2)s1,21.4%,26.5%,13.0%,-6.9,1.1%,1.6
CCN(C(=O)c1ccc(NC(C)=O)cc1)c1ccccc1,.,-9.6%,2.8%,-2.9,3.1%,7.5
CN1CCN(c2ncc3nc(-c4cn(C)c5ccccc45)c(=O)n(Cc4cccs4)c3n2)CC1,.,.,.,.,5.4%,.
O=C1/C(=C\c2ccc(Br)o2)Cc2ccccc21,48.1%,21.9%,-7.8%,52.8*,-2.0%,72.7*
CCOc1ccccc1N(CC(=O)NC1CCCCC1)S(=O)(=O)c1ccc(C)cc1,11.7µM*,24.3%,-21.7%,-5.9,-4.7%,2.2
CN1CCN(C(CNC(=O)C(=O)NC2CCCC2)c2ccc(F)cc2)CC1 (configuration not stated),-0.9%,2.8%,.,.,.,.
CC(NC(=O)OC(C)(C)C)C(=O)NC(CCC(=O)OCc1ccccc1)C(N)=O (configuration not stated),-1.5%,-21.9%,.,-4.5,5.3%,2.8
Cc1cc(=O)[nH]c2ccc(S(=O)(=O)NC3CCCCC3)cc12,0.0%,10.4µM*,7.9%,-2.6,.,1.8
O=C(O)C1CCN(S(=O)(=O)c2cccc3nonc23)CC1,-2.8%,25.3%,-4.8%,1.5,.,-3.6
CN(C)c1ccc(/C=N/NC(=O)c2ccc3nc[nH]c3c2)cc1,24.9%,31.8%,-6.2%,22.0*,-5.9%,15.8*
O=[N+]([O-])c1nn(-c2ccc(Cl)cc2)n(O)c1=NCc1cccnc1,-6.9%,-12.5%,-24.4%,39.5,-8.7%,22.5*
COC(=O)c1cc(NC(=O)CC2SC(=Nc3ccccc3)N(CCc3c[nH]c4ccccc34)C2=O)cc(C(=O)OC)c1 (configuration not stated),13.1µM*,1.65µM*,29.2%,-12.9,-6.8%,-2.8
Cc1ccc(S(=O)(=O)N(C)Cc2ccc(C(=O)NN=C3C4CC5CC(C4)CC3C5)cc2)cc1,?,?,?,-9.9,-0.3%,0.1
SMILES,Pf growth 48h,Pf growth 96h,NS1 function inh,Shiga inhibitor,Giardia FBPA inh,Cycloheximide cs
CN(CC(=O)Nc1ccc(F)cc1)C(=O)CN1C(=O)NC2(CCCc3ccccc32)C1=O (configuration not stated),?,?,-5.0%,-12.5,.,-2.3
C/C(=N\NC(=O)c1cc(-c2ccc(C)s2)nc2ccccc12)c1cccnc1,-6.5%,?,-12.9%,22.5,.,22.5*
COc1cc(-c2nnc(CSc3nnc(Nc4ccc(C(C)C)cc4)s3)o2)cc(OC)c1OC,-21.7%,?,23.0%,48.1,-2.7%,18.7*
CC(C)(C)NC(=O)COC(=O)c1c2c(nc3ccccc13)CCC2,?,5.22µM*,-31.2%,-2.3,0.7%,-2.6
CC(C)(C)c1ccc(C(=O)OCC(=O)NC2CC2)cc1,9.28µM*,?,.,.,.,.
Cc1nnc(Oc2ccc([N+](=O)[O-])cc2)c2ccccc12,66.9%,40.0%,-3.6%,30.0,-3.1%,11.1
CC(=O)N(/N=C1\Sc2ccccc2C1=O)c1ccccc1,72.0%,95.3%,-3.3%,36.5*,-2.2%,39.8*
C/C(=N\NC(=O)c1cc(-c2ccccn2)nc2ccccc12)c1cccc([N+](=O)[O-])c1,?,10.4µM*,.,-7.3,-4.7%,5.4
C/C(=N\NS(=O)(=O)c1ccc(C)c([N+](=O)[O-])c1)c1ccc2c(c1)OCO2,6.1%,23.5%,.,19.2,1.3%,26.9*
Cc1cccc(OCc2nnc(SCC(=O)O)n2Cc2ccccc2)c1,0.0%,-16.4%[5.75 µM],1.8%,-6.3,?,-1.6
CN(C)S(=O)(=O)c1cccc(NC(=O)c2cc(-c3cccs3)nn2-c2ccccc2)c1,?,14.7µM*,?,-17.5,-8.1%,5.4
N#Cc1ccc(CSc2ncnc3c2cnn3Cc2ccccc2)cc1,?,7.38µM*,-4.8%,8.8,8.4%,-3.1
O=C(Nc1cccc(S(=O)(=O)Nc2ccc(Cl)cc2)c1)c1ccccn1,-22.4%,?,.,.,.,.
CN1CCc2nc(SCC(=O)Nc3cccc(F)c3)c(C#N)c(-c3cccs3)c2C1,13.1µM*,10.4µM*,26.4%,52.8*,-25.4%,36.7
COc1ccc(S(=O)(=O)N2CCC(CN3C(=O)c4cccc5cccc(c45)C3=O)CC2)cc1,?,1.47µM*,?,-13.1,7.8%,-2.5
N#CCc1cnc2ccccc2n1,-4.1%,0.0%,5.4%,68.9*,-23.0%,18.3*
Nc1sc2c(c1C(=O)c1ccc(Cl)cc1)CCCC2,.,.,.,12.8,-22.8%,7.5
COc1cccc(C(=O)Nc2cc3c(cc2Cl)OCCCO3)c1,249.1%,311.0%,-27.2%,83.7*,-4.9%,75.6*
Cc1ccc(S(=O)(=O)Nc2ccccc2-c2ccccc2)cc1,-6.2%,11.7µM*,-19.1%,-7.9,-27.7%,-5.3
CCOC(=O)c1cc2c(N)c(C(=O)c3ccc(Br)cc3)sc2[nH]c1=O,15.4%,34.8%,3.0%,-11.8,-1.3%,5.5
Cc1[nH]c2ccccc2c1C(O)CN1CCC2(CC1)OCCO2 (configuration not stated),-6.5%,9.8%,-0.3%,-2.3,1.2%,-1.9
Cc1ccccc1OCC(=O)Nc1ccc([N+](=O)[O-])cc1,-21.5%,?,2.3%,.,1.0%,-2.8
CC1CCCC/C1=N\NC(=S)Nc1ccccc1 (configuration not stated),-29.5%,?,-0.4%,29.7,?,18.2*
CN(C(=O)c1ccc(NC(=O)Cc2cccc(NC(=O)C3CCCN(C(=O)C4CCC4)C3)c2)cc1)C1CCCC1 (configuration not stated),11.7µM*,?,.,.,.,.
COc1ccc(OC)c(N=c2oc3cc(O)ccc3cc2C(N)=O)c1,10.6%,13.1µM*,?,5.4,19.0%,15.3
O=C(c1ccccc1Cl)N(C(=O)c1ccccc1Cl)c1nccc(-c2cccs2)n1,13.6%,7.9%,-2.7%,1.0,7.94µM*,-2.0
Cc1ccc(N2C(=O)[C@@H]3[C@H](C2=O)C2CCCN2[C@@H]3C(=O)c2ccccc2)cc1 (some centres not stated),11.7µM*,?,5.3%,40.7,?,26.5
CCOC(=O)N1CCC(NC(=O)c2ccc3c(c2)N(Cc2ccccc2)CCS3)CC1,.,?,10.4%,9.2,1.6%,2.9
COc1ccc(/C(C)=N/Nc2nccnc2Cl)cc1,-61.4%,109.7%,.,.,.,.
